Measured values as given in PubChem BioAssay (EPA / NIEHS).
The source made the active and inactive calls. The calls were made as follows: active = hit-call score of the fitted dose curve at least 0.9, where 1 is the maximum; inactive = score below 0.9.

Experiments:
Conditions in all cases: mRNA level, 48 h; actives raise or lower the signal
[1] = read-out: growth arrest and DNA damage 45 (GADD45A), GADD45A (gene 1647); assay: LTEA_HepaRG_GADD45A: Life Technologies and Expression Analysis (LTEA) Assay for growth arrest and DNA damage 45 (GADD45A) using HepaRG (AID 2283458)
How it was run: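 Human HepaRG liver cells are treated in duplicate for 48 h with chemicals in 0.5% DMSO, highest concentration 100 uM. Expression is read by qRT-PCR and analyzed in both directions against vehicle.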

[2] = read-out: Forkhead box O3 (FOXO3), FOXO3 (gene 2309); assay: LTEA_HepaRG_FOXO3: Life Technologies and Expression Analysis (LTEA) Assay for Forkhead box O3 (FOXO3) using HepaRG (AID 2283459)
How it was run: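 Differentiated human HepaRG cells in serum-free induction medium were exposed in duplicate for 48 h to eight half-log concentrations up to 100 uM in 0.5% DMSO. FOXO3 mRNA was quantified by qRT-PCR, normalized to ACTB, GAPDH and POLR2A, with bidirectional fitting versus DMSO.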

[3] = read-out: ABC Transporter (ABCB1), ABCB1 (gene 5243); assay: LTEA_HepaRG_ABCB1: Life Technologies and Expression Analysis (LTEA) Assay for ABC Transporter (ABCB1) using HepaRG (AID 2283460)
How it was run: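 Differentiated human HepaRG cells, plated 48 h then switched to serum-free induction medium, were exposed in duplicate to eight half-log concentrations up to 100 uM in 0.5% DMSO for 48 h. ABCB1 mRNA was measured by TaqMan qRT-PCR, normalized to ACTB/GAPDH/POLR2A.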

[4] = read-out: growth arrest and DNA damage 45 (GADD45B), GADD45B (gene 4616); assay: LTEA_HepaRG_GADD45B: Life Technologies and Expression Analysis (LTEA) Assay for growth arrest and DNA damage 45 (GADD45B) using HepaRG (AID 2283461)
How it was run: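 Differentiated human HepaRG cells in serum-free induction medium exposed 48 h in duplicate to eight concentrations, top 100 uM, half-log steps, 0.5% DMSO. GADD45B mRNA by TaqMan qRT-PCR, normalized to ACTB, GAPDH, POLR2A; bidirectional fit versus DMSO.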

[5] = read-out: ABC Transporter (ABCC3), ABCC3 (gene 8714); assay: LTEA_HepaRG_ABCC3: Life Technologies and Expression Analysis (LTEA) Assay for ABC Transporter (ABCC3) using HepaRG (AID 2283462)
How it was run: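 Differentiated human HepaRG cells exposed 48 h in serum-free induction medium, 0.5% DMSO vehicle, 8-point half-log series to 100 uM in duplicate. ABCC3 mRNA by qRT-PCR, normalised to ACTB, GAPDH, POLR2A; bidirectional fit vs DMSO.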

[6] = read-out: ABC Transporter (ABCB11), ABCB11 (gene 8647); assay: LTEA_HepaRG_ABCB11: Life Technologies and Expression Analysis (LTEA) Assay for ABC Transporter (ABCB11) using HepaRG (AID 2283463)
How it was run: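 Differentiated human HepaRG cells were exposed for 48 h in serum-free induction medium to eight half-log concentrations up to 100 uM in 0.5% DMSO. ABCB11 mRNA was quantified by qRT-PCR, normalized to ACTB, GAPDH and POLR2A, and fitted bidirectionally versus DMSO.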

[7] = read-out: ABC Transporter (ABCC2), ABCC2 (gene 1244); assay: LTEA_HepaRG_ABCC2: Life Technologies and Expression Analysis (LTEA) Assay for ABC Transporter (ABCC2) using HepaRG (AID 2283464)
How it was run: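 Differentiated HepaRG cells in serum-free induction medium exposed 48 h to eight half-log concentrations up to 100 uM, 0.5% DMSO, in duplicate. ABCC2 mRNA measured by qRT-PCR (TaqMan, Fluidigm), normalized to ACTB, GAPDH and POLR2A. Fitted in both directions against DMSO.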

[8] = read-out: Broad substrate specificity ATP-binding cassette transporter ABCG2 (Homo sapiens) (UniProt Q9UNQ0); assay: LTEA_HepaRG_ABCG2: Life Technologies and Expression Analysis (LTEA) Assay for ABC Transporter (ABCG2) using HepaRG (AID 2283465)
How it was run: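 Differentiated HepaRG cells in serum-free induction medium were exposed for 48 h, in duplicate, to eight half-log concentrations up to 100 uM in 0.5% DMSO. ABCG2 mRNA was measured by TaqMan qRT-PCR, normalized to ACTB, GAPDH and POLR2A, and fitted bidirectionally versus DMSO.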

[9] = read-out: ATP-citrate lyase (ACLY), ACLY (gene 47); assay: LTEA_HepaRG_ACLY: Life Technologies and Expression Analysis (LTEA) Assay for ATP-citrate lyase (ACLY) using HepaRG (AID 2283466)
How it was run: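 Differentiated human HepaRG cells in serum-free induction medium exposed 48 h, in duplicate, to eight half-log concentrations from 100 uM top in 0.5% DMSO; ACLY mRNA measured by qRT-PCR, normalized to ACTB, GAPDH, POLR2A, fitted bidirectionally versus DMSO.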

[10] = read-out: Peroxisomal acyl-coenzyme A oxidase 1 (ACOX1) gene, ACOX1 (gene 51); assay: LTEA_HepaRG_ACOX1: Life Technologies and Expression Analysis (LTEA) Assay for Peroxisomal acyl-coenzyme A oxidase 1 (ACOX1) gene using HepaRG (AID 2283467)
How it was run: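 Differentiated human HepaRG cells were exposed in duplicate for 48 h in serum-free induction medium to eight half-log concentrations up to 100 uM in 0.5% DMSO. ACOX1 mRNA was then quantified by TaqMan qRT-PCR, normalized to ACTB, GAPDH and POLR2A.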

[11] = read-out: Alkaline Phosphatase, Placental (ALPP) gene, ALPP (gene 250); assay: LTEA_HepaRG_ALPP: Life Technologies and Expression Analysis (LTEA) Assay for Alkaline Phosphatase, Placental (ALPP) gene using HepaRG (AID 2283468)
How it was run: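 HepaRG cells plated 48 h, then exposed in duplicate for 48 h in serum-free induction medium to 8-point half-log series from 100 uM in 0.5% DMSO. ALPP mRNA by TaqMan qRT-PCR, normalized to ACTB/GAPDH/POLR2A; bidirectional fit versus DMSO.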

[12] = read-out: Bcl-2 (BAD) gene, BAD (gene 572); assay: LTEA_HepaRG_BAD: Life Technologies and Expression Analysis (LTEA) Assay for Bcl-2 (BAD) gene using HepaRG (AID 2283469)
How it was run: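 Differentiated human HepaRG cells in serum-free induction medium were exposed in duplicate for 48 h to eight concentrations (top 100 uM, half-log steps, 0.5% DMSO). BAD mRNA was quantified by qRT-PCR normalised to ACTB, GAPDH and POLR2A, with bidirectional fitting versus DMSO.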

[13] = read-out: Bcl-2 (BAX) gene, BAX (gene 581); assay: LTEA_HepaRG_BAX: Life Technologies and Expression Analysis (LTEA) Assay for Bcl-2 (BAX) gene using HepaRG (AID 2283470)
How it was run: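 Concentration-response endpoint fitted in both directions relative to 0.5% DMSO vehicle. Human HepaRG cultures receive test chemicals for 48 h at up to 100 uM; BAX mRNA is quantified by qRT-PCR against housekeeping genes.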

[14] = read-out: adenosine kinase (ADK) gene, ADK (gene 132); assay: LTEA_HepaRG_ADK: Life Technologies and Expression Analysis (LTEA) Assay for adenosine kinase (ADK) gene using HepaRG (AID 2283471)
How it was run: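 Read-out is ADK transcript level measured by qRT-PCR and normalised to three housekeeping genes. Cells are human HepaRG, dosed for 48 h at up to 100 uM in 0.5% DMSO. Gain or loss of signal is fitted against DMSO controls.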

[15] = read-out: Alpha-fetoprotein (AFP) gene, AFP (gene 174); assay: LTEA_HepaRG_AFP: Life Technologies and Expression Analysis (LTEA) Assay for Alpha-fetoprotein (AFP) gene using HepaRG (AID 2283472)
How it was run: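 After a 48 h plating period, cells are moved to serum-free induction medium and dosed in duplicate (100 uM maximum, half-log dilutions, 0.5% DMSO) for another 48 h. Total RNA goes to TaqMan qRT-PCR; AFP signal is housekeeping-normalized.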

BCL2L11 (gene 10018) = assay: LTEA_HepaRG_BCL2L11: Life Technologies and Expression Analysis (LTEA) Assay for Bcl-2 (BCL2L11) gene using HepaRG (AID 2283473)
How it was run: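 Differentiated human HepaRG cells were exposed 48 h in serum-free induction medium to eight half-log concentrations up to 100 uM in 0.5% DMSO, in duplicate. BCL2L11 mRNA was quantified by TaqMan qRT-PCR, normalized to ACTB, GAPDH and POLR2A; induction or repression fitted versus DMSO.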

[16] = read-out: Apolipoprotein A-V (APOA5) gene, APOA5 (gene 116519); assay: LTEA_HepaRG_APOA5: Life Technologies and Expression Analysis (LTEA) Assay for Apolipoprotein A-V (APOA5) gene using HepaRG (AID 2283474)
How it was run: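 Differentiated HepaRG cells in serum-free induction medium, exposed 48 h in duplicate to eight half-log concentrations topping at 100 uM (0.5% DMSO). APOA5 mRNA by Fluidigm TaqMan qRT-PCR, normalized to ACTB, GAPDH and POLR2A; bidirectional fit versus DMSO.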

[17] = read-out: Apoptosis regulator Bcl-2 (Homo sapiens) (UniProt P10415); assay: LTEA_HepaRG_BCL2: Life Technologies and Expression Analysis (LTEA) Assay for Bcl-2 gene using HepaRG (AID 2283475)
How it was run: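 Expression change of BCL2 mRNA in HepaRG after 48 h dosing, quantified by TaqMan qRT-PCR against three endogenous controls. Concentration-response used eight points up to 100 uM, vehicle 0.5% DMSO.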

[18] = read-out: Bcl-2 (BID) gene, BID (gene 637); assay: LTEA_HepaRG_BID: Life Technologies and Expression Analysis (LTEA) Assay for Bcl-2 (BID) gene using HepaRG (AID 2283476)
How it was run: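 Gain or loss of BID expression is fitted relative to 0.5% DMSO vehicle. Human HepaRG liver cells received a 48 h chemical exposure over an eight-point concentration range.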

Caspase-3 (Homo sapiens) = Caspase-3 (Homo sapiens) (UniProt P42574); assay: LTEA_HepaRG_CASP3: Life Technologies and Expression Analysis (LTEA) Assay for cysteine-aspartic acid protease (CASP3) using HepaRG (AID 2283477)
How it was run: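 Differentiated HepaRG cells, plated 48 h, were treated in duplicate in serum-free induction medium for 48 h with eight half-log concentrations up to 100 uM in 0.5% DMSO. CASP3 mRNA measured by qRT-PCR, normalized to ACTB, GAPDH, POLR2A.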

Measured: outcome

Chain of Apoptosis regulator Bcl-2 (Homo sapiens) (P10415 whole entry, looked up): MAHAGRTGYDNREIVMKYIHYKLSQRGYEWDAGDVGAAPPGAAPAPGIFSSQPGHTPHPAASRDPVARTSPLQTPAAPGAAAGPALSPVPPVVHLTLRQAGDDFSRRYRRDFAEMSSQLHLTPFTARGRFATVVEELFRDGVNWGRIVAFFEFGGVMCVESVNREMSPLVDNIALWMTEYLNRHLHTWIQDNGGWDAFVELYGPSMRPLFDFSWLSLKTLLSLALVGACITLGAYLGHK
Chain of Broad substrate specificity ATP-binding cassette transporter ABCG2 (Homo sapiens) (Q9UNQ0 whole entry, looked up): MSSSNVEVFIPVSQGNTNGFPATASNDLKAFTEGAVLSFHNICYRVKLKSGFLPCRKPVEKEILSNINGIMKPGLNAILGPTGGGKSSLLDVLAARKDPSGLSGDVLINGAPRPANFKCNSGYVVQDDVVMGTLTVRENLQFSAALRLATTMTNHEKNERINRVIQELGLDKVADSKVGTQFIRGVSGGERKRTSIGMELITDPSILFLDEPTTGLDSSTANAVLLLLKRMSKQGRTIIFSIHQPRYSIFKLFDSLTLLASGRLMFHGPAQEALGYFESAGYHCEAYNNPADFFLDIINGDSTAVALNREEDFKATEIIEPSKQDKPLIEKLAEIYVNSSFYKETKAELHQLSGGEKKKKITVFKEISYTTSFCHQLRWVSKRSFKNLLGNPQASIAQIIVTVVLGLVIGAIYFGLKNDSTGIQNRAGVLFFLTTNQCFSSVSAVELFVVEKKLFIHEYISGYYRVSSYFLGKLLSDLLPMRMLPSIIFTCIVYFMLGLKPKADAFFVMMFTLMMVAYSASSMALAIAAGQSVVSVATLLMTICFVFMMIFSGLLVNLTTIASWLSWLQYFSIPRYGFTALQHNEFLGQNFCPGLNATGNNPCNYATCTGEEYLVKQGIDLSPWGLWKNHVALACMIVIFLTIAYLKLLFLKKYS
Chain of Caspase-3 (Homo sapiens) (P42574 whole entry, looked up): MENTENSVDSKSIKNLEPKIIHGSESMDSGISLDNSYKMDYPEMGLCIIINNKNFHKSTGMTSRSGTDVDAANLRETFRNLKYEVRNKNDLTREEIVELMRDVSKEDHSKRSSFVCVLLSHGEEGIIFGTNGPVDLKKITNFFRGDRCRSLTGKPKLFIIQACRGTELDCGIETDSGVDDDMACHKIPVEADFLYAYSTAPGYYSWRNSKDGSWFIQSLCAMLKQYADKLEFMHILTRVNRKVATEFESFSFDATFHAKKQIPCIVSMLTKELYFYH

CS(=O)(=O)OCCCCOS(C)(=O)=O
inactive: [1] | [2] | [3] | [4] | [5] | [6] | [7] | [8] | [9] | [10] | [11] | [12] | [13] | [14] | [15] | BCL2L11 (gene 10018) | [16] | [17] | [18] | Caspase-3 (Homo sapiens)
